The values below come from ChEMBL document CHEMBL3988442, “University of Dundee, Small-Polar-MMV Screening Library” (2021).

About 13,000 (27%) of roughly 48,000 compounds showed an effect of 50% or more. Some of the results follow.

The experiment has as its system Wolbachia pipientis. The experiment can be described thus: Anti-Wolbachia Cell-Based Screen. The note with it: 5 µM. The arrangement: scale not given: in the data most compounds retested in dose-response had high values. The class given is functional.
`CCS(=O)(=O)N1CCC2(CCCC(=O)N2C)CC1`: the “Percent Effect” value was 1.174%. In the case of `CCC[C@@H]1CN(S(=O)(=O)c2ccc(OC)c(OC)c2)C[C@H]1NC(C)=O` it was -5.851%; in that of `Cc1ccc(-c2nnc(CN3CC[C@H](CO)[C@@H](O)C3)o2)n1C`, -9.968%. Turning to `Cc1cc(=O)n(C)cc1NC(=O)Cc1cc(F)ccc1F`, the “Percent Effect” value is 0.6087%. As for `O=C(c1ccc2ncsc2c1)N1CCC(C(=O)O)(n2cccn2)CC1`, the “Percent Effect” value is listed as -48.02%. Take `Cn1cc(-c2ncnc3c2CCN(C(=O)c2cscn2)CC3)cn1`: the “Percent Effect” value is 121.2%. The same measure for `Cc1noc(CCCc2nc(C3CCOC3)no2)n1` (configuration not stated): 78.93%; for `COc1cc(-c2cnnc(NCC3CC3)n2)cc(OC)c1OC`: 22.6%. In the case of `COCCC(=O)N1CCCCC1c1ccc(F)cc1` (configuration not stated) it was -2.369%. On to `Cc1ccc(F)c2c1N(C(=O)Cc1c(C)nn(C)c1C)CCC2`, for which the “Percent Effect” value is listed as 55.91%. In the case of `N#Cc1ncn(CCC(=O)Nc2cc(Cl)ccc2Cl)n1` it was 94.62%; in that of `O=S(=O)(NCC1(O)CCOc2ccccc21)c1ccc(Br)s1` (configuration not stated), -8.06%. In the case of `Cc1ccsc1CNc1cc(N2CCCC2CO)ncn1` (configuration not stated) it was 12.33%; in that of `c1cnnc(N2CCCC2CNCc2nc(-c3ccsc3)no2)c1` (configuration not stated), 0.4887%. The same measure for `CCN(CC)Cc1ccc(C(=O)N2CCCCC2Cn2cccn2)o1` (configuration not stated): -4.824%; for `O=C(Nc1ccc(N2CCCC2)nc1)N1CCc2ccccc2C1`: 28.26%. Consider `O=C(NCc1nc2ccccc2[nH]1)c1cc2n(n1)CCCO2`, for which the “Percent Effect” value turned out to be 4.478%.

Turning to `CCOc1ccnc(NCc2nc(C)cc(=O)[nH]2)n1`, the “Percent Effect” value is recorded as 1.629%. On to `Cc1nc(O)cc(C2CCN(C(=O)C(C)Cn3nc(C)nc3C)CC2)n1` (configuration not stated), for which the “Percent Effect” value is -10.44%.

With `CC(C)(C)C(O)CN1CCN(C(=O)c2cccc3ncccc23)CC1` (configuration not stated), the “Percent Effect” value was 5.5%.

As for `CN1CCN(C2CCN(CC(=O)NCC(F)(F)F)CC2)C1=O`, the “Percent Effect” value is on record as -4.835%.

Take `CC(=O)NCCC1CCCCN1C(=O)c1cccc(CCC(C)(C)O)c1` (configuration not stated): the “Percent Effect” value is 90.48%. In the case of `Cc1cnccc1CN1CCN(C)C2(CCC(=O)N(CC3CC3)CC2)C1` (configuration not stated) it was -0.1133%; in that of `Cc1nn(-c2ccccc2)c2nc(C(C)(C)CN3CCN(C)CC3)[nH]c12`, 102.6%; in that of `CNC(=O)c1ccc(C2CN(C(=O)c3cncs3)CCO2)nc1` (configuration not stated), -5.383%. In the case of `COc1ccccc1C(C)CNC(=O)c1[nH]ncc1Br` (configuration not stated) it was 42.12%. The same measure for `COc1ncccc1CN1CCC2(CC1)CN(c1ccccn1)CCO2.O=C(O)C(F)(F)F.O=C(O)C(F)(F)F.O=C(O)C(F)(F)F`: 8.158%. Turning to `Cc1nn(C)c(Cl)c1C1CCCN1C(=O)c1csnn1` (configuration not stated), the “Percent Effect” value was determined as 106%. The same measure for `CN1CCN(CCNC(=O)C(OC2CCCC2)c2ccccc2)CC1` (configuration not stated): -1.077%; for `CC(=O)c1cccc(OCCCC(=O)NC(C#N)CC(C)C)c1` (configuration not stated): -6.212%.

Take `Cc1nccc(NCc2cncc3c2CCN(CC2CC2)C3)n1.Cl.Cl`: the “Percent Effect” value was found to be 94.72%. In the case of `CC(C)C(C(=O)N(C)C)c1cccc(Cl)c1` (configuration not stated), the “Percent Effect” value was -9.046%. The same measure for `CCS(=O)(=O)c1ncc(CN2CCSCC2)n1CCc1ccccc1`: 0.5583%. `COc1cccc(/C=C/CCN2CCC(C(=O)N3CCCC3)CC2)c1`: the “Percent Effect” value is given as -5.123%. Consider `FC(F)(F)C1CCCn2c(CNCc3cccs3)nnc21` (configuration not stated), for which the “Percent Effect” value is listed as -7.2%. In the case of `CCCS(=O)(=O)N1CCC2(CCCN(c3ncc(F)cn3)C2)C1` (configuration not stated) it was 14.12%. In the case of `O=C(O)C(F)(F)F.O=c1ccc2c([nH]1)CCC(NCc1ccc3c(c1)OCO3)C2` (configuration not stated) it was 106.8%; in that of `Cc1cnc(CNc2ccc(C(=O)NCc3ccco3)cc2C)o1`, -1.967%; in that of `COc1cc(F)c(S(=O)(=O)NCc2ccnc(N(C)C)n2)cc1OC`, 0.6803%. In the case of `CCc1cnc(CN(C(C)=O)C2CCN(CC3(O)CCCCC3)C2)o1` (configuration not stated) it was 86.51%; in that of `Cc1[nH]ccc1C(=O)N(C)C1CC(=O)N(Cc2ccccc2)C1=O` (configuration not stated), -3.858%. Turning to `Cc1cnn(CC2CCCN2C(=O)c2nccnc2N)c1` (configuration not stated), the “Percent Effect” value is given as 124%. As for `Cc1cc(NC(=O)Cc2ccccc2O)c[nH]c1=O`, the “Percent Effect” value is 7.885%. In the case of `CNCCN1C(=O)CC[C@H]2CN(c3cnc4ccccc4n3)CC[C@H]21` it was -7.782%; in that of `Cc1nc(C(=O)N2CCC(Cc3cnc4[nH]ccc4c3)C2)co1` (configuration not stated), -2.794%; in that of `O=C(NCC(O)(c1cccs1)C1CC1)NC1CCCCC1` (configuration not stated), 9.559%. The same measure for `Cc1nn(C(C)C)c(C)c1NC(=O)c1cccnc1`: 6.145%; for `O=C(NCCc1nncn1C1CC1)C1(Cc2ccccc2)CCC1`: 0.4274%; for `CN1CCC2(COCCN(Cc3ccc4c(c3)OCO4)C2)C1.O=C(O)C(F)(F)F.O=C(O)C(F)(F)F` (configuration not stated): -6.126%. For the compound `CN1CCCC(CNS(=O)(=O)N2CCc3ccccc3C2)C1` (configuration not stated), the “Percent Effect” value is 2.763%. Take `c1cn(CCc2c[nH]cn2)c(-c2cc(CN3CCCC3)cs2)n1`: the “Percent Effect” value is -0.5916%. In the case of `COc1ccccc1S(=O)(=O)CCOC(C)C` it was 8.609%; in that of `CCN1CCn2c(C)cnc2C12CCN(C(=O)NC)CC2.O=C(O)C(F)(F)F`, 106.5%. The same measure for `O=C1CCC(C(=O)NCc2nncn2-c2ccccc2)CN1` (configuration not stated): 3.893%. The same measure for `Cc1nn(C)cc1C(=O)N1CCC(CSc2ccccc2)C1` (configuration not stated): -5%; for `COc1ccc(C2=CCN(C(=O)C3CCS(=O)(=O)C3)CC2)cc1` (configuration not stated): 136.7%. On to `C[S+]([O-])c1nncn1CC(=O)c1cccc(C(F)(F)F)c1` (configuration not stated), for which the “Percent Effect” value was -15.18%.

`O=C(O)c1ccc2c(CN3CCCC3)c[nH]c2c1`: the “Percent Effect” value is reported as -9.8%. In the case of `COc1cccc(CN2C[C@@H]3CC[C@@](O)(c4ccccn4)[C@@H]3C2)c1OC.O=C(O)CC(O)(CC(=O)O)C(=O)O` it was 115.9%; in that of `CNS(=O)(=O)c1cccc(C(C)NCc2ccncc2)c1` (configuration not stated), -20.6%; in that of `Cc1cnn(CC2CCCCN2C(=O)c2ccc(N(C)C)nc2)c1` (configuration not stated), 89.91%. The same measure for `CCC(C)c1noc(C2CCN(C(=O)c3cccs3)CC2)n1` (configuration not stated): -5.715%; for `Clc1ccc(CN2CCC(C3CCN(Cc4cccnc4)CC3)C2)cc1` (configuration not stated): -5.932%.

In the case of `Cc1ccc(CN2CCN(c3ncccc3C(N)=O)CC2CCO)cc1` (configuration not stated), the “Percent Effect” value is 0.06546%. In the case of `O=C(NCC1CCOCC1)[C@@H]1C[C@@H]2[C@@H](CCN2Cc2nccs2)O1.O=C(O)C(F)(F)F` it was 97.65%; in that of `COc1ccc2cc(CN(C)C(C)c3nc(C(C)(C)C)no3)ccc2c1` (configuration not stated), -2.359%; in that of `O=C(c1ccnnc1)N1CC[C@@H](O)[C@@H]1Cc1ccccc1`, 101.5%. In the case of `Cc1ccoc1C(=O)NCCOc1ncc(Cl)cc1Cl` it was -11.16%; in that of `CC(C)CC(=O)NS(=O)(=O)c1ccc(C#N)cc1C(F)(F)F`, 112.6%; in that of `CN1C(=O)CCc2cc(NC(=O)C3CC3)ccc21`, -10.85%.

Turning to `CN1CC2(CCN(CC3CC3)CC2)COc2ccccc2S1(=O)=O.O=C(O)C(F)(F)F`, the “Percent Effect” value came out at 105.1%. The same measure for `O=C(CCC(=O)N1CCc2ccccc2C1)c1cccs1`: 11.35%; for `COCCCN1CC2(CCC1=O)CCN(Cc1cc(C(C)C)no1)CC2`: -3.554%; for `CC(C)(C)C(=O)N1CC(=O)N(Cc2ccco2)CC(O)C1` (configuration not stated): 96.28%. The same measure for `Cc1c(-c2nc(-c3cccc(CN4CCOCC4)c3)no2)cnn1C`: -3.312%; for `CC(=O)N1CC[C@H]2OCC[C@@H](C(=O)Nc3cccnc3C)[C@@H]2C1`: 106.3%.

Take `CCS(=O)(=O)N1C[C@H]2CN(Cc3cccc(F)c3)C(=O)[C@H]2C1`: the “Percent Effect” value is on record as 106.4%.

For `c1cn(Cc2ccc(N3CCCN(C4CCCC4)CC3)nc2)cn1`, the “Percent Effect” value worked out at 96.41%. The same measure for `CCn1c(CN2CCOC(Cn3cncn3)C2)nc2c(F)cccc21` (configuration not stated): -6.661%.

As for `O=C(NCC1(CO)CC1)c1nnn(-c2ccc(F)cc2)c1C1CC1`, the “Percent Effect” value was -10.21%. As for `O=C(O)C1(n2cccn2)CCN(Cc2nc(-c3ccccc3)no2)CC1`, the “Percent Effect” value is listed as -13.7%. As to `O=C1CCCN1CCCN1CCCCC1Cn1cncn1` (configuration not stated), the “Percent Effect” value is recorded as 3.397%.

For `O=C(NCc1cccnc1)c1nc2c(s1)CCCN2C(=O)C1CC1.O=C(O)C(F)(F)F`, the “Percent Effect” value turned out to be 105.9%.

Regarding `CCc1ccsc1C(=O)N1CCN(CCN2C(=O)CCC2=O)CC1`, the “Percent Effect” value is 117.8%. In the case of `O=C(NCCCO)Nc1ccccc1` it was -6.748%. For `COc1cccc(-c2ncc3c(n2)N(C)CCN(CCN(C)C)C3=O)c1`, the “Percent Effect” value is 82.33%.

On to `CC(C)c1ccc(S(=O)(=O)Cc2nc(N)nc(N(C)C)n2)cc1`, for which the “Percent Effect” value stood at 13.19%. The same measure for `COc1cccc(-c2cc(NCc3nc(C)cs3)n(C)n2)c1`: -29%. The same measure for `Cc1nn(C2CCCCC2)c2nc(C(C)(C)CN3CCOCC3)[nH]c12`: 104.5%; for `Cc1cc(F)ccc1CNCCn1cccn1`: -2.042%; for `C=C(C)CN1CCC(Nc2nc(C)ns2)CC1`: 3.989%.

Take `O=C(NCCN1CCOCC1)c1ccnn1-c1ccc2ccccn12.O=C(O)C(F)(F)F`: the “Percent Effect” value is recorded as -0.1496%. `CCOc1ccc(CN2CCNC(C(=O)NC3CC3)C2)cc1CO` (configuration not stated): the “Percent Effect” value is -28.15%. The same measure for `O=C(c1cnccn1)N1CCc2c(COCC3CC3)cncc2C1`: -0.9982%; for `Cc1cc(C)n(C2CCCN(C(=O)c3cc(C4CC4)on3)C2)n1` (configuration not stated): 8.092%; for `CCn1nnnc1-c1cccc(NC(=O)COC2CCCC2)c1`: 5.943%.

On to `CC(C)c1nccn1-c1cccc(C2CCCN(C3CCCC3)C2)n1` (configuration not stated), for which the “Percent Effect” value was 0.08562%. On to `O=c1[nH]ccc2cc(-c3cc(O)cc(CCC4CCCCN4)c3)ccc12` (configuration not stated), for which the “Percent Effect” value was -30.56%. Turning to `CC(C(=O)Nc1cnn(CC(N)=O)c1)c1ccc(Cl)s1` (configuration not stated), the “Percent Effect” value is on record as -7.657%. With `CC(C)CN1CCO[C@H]2CCN(c3cnccn3)CC[C@@H]21.O=C(O)C(F)(F)F`, the “Percent Effect” value is 107%.

On to `CCN(Cc1cccc(C(=O)Nc2c(C)cnn2C)c1)[C@H]1COC[C@@H]1O`, for which the “Percent Effect” value is reported as 2.472%. In the case of `CC(C)NC(=O)c1ccc2nnc(C3CN(C)CCN3C)n2c1.O=C(O)C(F)(F)F.O=C(O)C(F)(F)F` (configuration not stated), the “Percent Effect” value turned out to be -4.33%.
